# According to the supplement of paper PMC10981050:
# Values joined by “and” are separate entries in the source; they are usually repeats but may differ in a detail not shown here. Equal values may be shown once. Where a name gives a salt, the structure may show the parent alone.
# Columns and labels:
# Assay in all cases: cell viability relative to vehicle control; higher = less cytotoxic
# Details in all cases: 10 µM
# K562 = system: K562
# Procedure, shortened: (§1)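 Mutant clones made by CRISPR editing and their isogenic wild-type counterparts, from four leukaemia lines, were exposed to a single 10 µM dose of each library compound for 48 h. The supernatant was then removed and CellTiter-Glo luminescence was read. Viability was reported as percent of the on-plate vehicle control.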
# MARIMO = system: MARIMO
# Procedure, shortened: as §1
# MOLM14 = system: MOLM14
# Procedure, shortened: as §1
# OCI-AML2 = system: OCI-AML2
# Procedure, shortened: as §1
SMILES,cell viability (K562; SRSF2 genotype: SRSF2 P95H/wt),cell viability (K562; SRSF2 genotype: SRSF2 wt/wt),cell viability (MARIMO; SRSF2 genotype: SRSF2 P95H/wt),cell viability (MARIMO; SRSF2 genotype: SRSF2 wt/wt),cell viability (MOLM14; SRSF2 genotype: SRSF2 P95H/wt),cell viability (MOLM14; SRSF2 genotype: SRSF2 wt/wt),cell viability (OCI-AML2; SRSF2 genotype: P95H/wt),cell viability (OCI-AML2; SRSF2 genotype: wt/wt)
CC(C)NCC(O)c1ccccc1Cl (configuration not stated) [Clorprenaline HCL],98.2% and 96.8%,104%,98.2%,107%,95.2%,101%,108%,99.1%
Nc1ncnc2c1ccn2[C@@H]1O[C@H]([C@H](O)c2ccccc2)[C@@H](O)[C@H]1O,89.1% and 85%,79.6%,83.5%,95.3%,77.1%,89.3%,79%,88%
NC(=O)CN1CCCC1=O [Piracetam],96.1% and 103%,98.7%,102%,102%,99.6%,105%,103%,112%
CCN(Cc1ccc(Cl)nc1)/C(=C/[N+](=O)[O-])NC [Nitenpyram],98.8% and 88.3%,99.9%,94.5%,99%,97.7%,98.6%,95.2%,99.8%
